The nature of test [1]: Viability qHTS for spleen associated tyrosine kinase inhibitor (SYKi) naive MV4-11 cells (AID 1963823). Note: nearly all actives have a fitted effect of over 40% in size. An outline of the steps:
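Viability of MV4-11 AML cells lacking prior SYK inhibitor exposure is scored by CellTiter-Glo luminescence following 72 hr compound incubation at 37 C, 5% CO2, seeded at 500 cells per well.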
In general terms: Quantitative high-throughput screening tests each substance at several concentrations.

Test [2] can be described thus: Viability qHTS for spleen associated tyrosine kinase inhibitor (SYKi) drug resistant MV4-11 cells (AID 1963824). Note: nearly all actives have a fitted effect of over 35% in size. An outline of the steps: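 SYK-inhibitor-resistant MV4-11 AML cells were seeded at 500 per well onto compound and cultured 72 hours (37 °C, 5% CO2). CellTiter-Glo was then added, and after 10 min at room temperature, luminescence gave viability.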

The structures appear in SMILES notation. Results filed as inconclusive are left out. Active and inactive are the calls of the source. Calls come from the whole dose curve; as a rule, active = well fitted cell-killing curve with a large enough effect; inconclusive = small, poorly fitted or top-dose-only effect, or effect the other way; inactive = no such curve, though single readings can be large or run the other way.
Potency is the fitted concentration of half-maximal effect.

Take `COC(=O)C1=COC(OC2OC(CO)C(O)C(O)C2O)C2C(COC(=O)/C=C/c3ccc(O)cc3)C(O)C(O)C12` (stereo not given): the Potency entry in test [1] and in test [2] was “inactive” throughout.
Take `CC(=O)O[C@@H]1[C@@H](O)[C@H](C)O[C@@H](O[C@H]2[C@@H]3C=CO[C@@H](O[C@@H]4O[C@H](CO)[C@@H](O)[C@H](O)[C@H]4O)[C@@H]3[C@@]3(CO)O[C@@H]23)[C@@H]1OC(=O)/C=C/c1ccccc1`: the Potency result in test [1] and in test [2] was “inactive” throughout.
Consider `C/C=C(/COC(=O)/C(C)=C/C)C(=O)OC(CC)c1ccc(OC)c(OC)c1` (stereo not given), for which the Potency entry in test [1] and in test [2] was “inactive” throughout.
Consider `C[C@H]1[C@@H](O)[C@H](O)C2[C@]3(C)C([C@@H](O)[C@H]4OC(=O)[C@@H]1[C@@]24C)[C@](C)(O)C=C[C@H]3O[C@@H]1O[C@H](CO)[C@@H](O)[C@H](O)[C@H]1O` (stereo not given in full), for which the Potency entry in test [1] and in test [2] was “inactive” each time.
As for `CCNC(=O)c1noc(-c2cc(Cl)c(O)cc2O)c1-c1ccc(OC)cc1`, the Potency in test [1] is 32.6 nM (active); in test [2], 58 nM (active).
On the same counts, the results for `Cc1c(-c2ccnc(Nc3cc(Br)cc(C(F)(F)F)c3)n2)sc(=O)n1C` are “inactive” and “inactive”.
The like results for `O=C(/C=C/c1ccc(O)cc1)OCC1OC(O)C(OC2OC(CO)C(O)C(O)C2O)C(O)C1O` (stereo not given) were, in that order, “inactive” and “inactive”.
In the case of `CCC1C(=O)N(C)c2cnc(Nc3ccc(C(=O)NC4CCC(N5CCN(CC6CC6)CC5)CC4)cc3OC)nc2N1C(C)C` (stereo not given), the Potency is 25.9 nM (active) in test [1] and 11.6 nM (active) in test [2].
Consider `CCOC(=O)c1cccc(CNc2ccc(N(C)C(=O)Nc3ccccc3)cc2)c1`, for which the Potency in test [1] was 18400 nM (active); in test [2] it was 11600 nM (active).
Regarding `C=C1C(=O)OC2C1CCC1(C)C(O)CC=C(C)C21` (stereo not given), the Potency was 10300 nM (active) in test [1] and 4610 nM (active) in test [2].

The values above are taken from PubChem BioAssay (NCATS).
